What was measured:
[1] = test system: Human papillomavirus type 1a protein E7 (residues 44-93); assay: small molecules binding HPV E7 44-93 – biochemical, small-molecule microarray, residues 44-93, 635 nm fluorescence, primary screen (AID 1108); details: fluorescence 635 nm, higher = more signal;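 further: E7 fragment applied at 1 µg/mL in TBST for 1 h at 4 C; score combines spot fluorescence with its signal to noise ratio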
[2] = hepatitis C replication reporter changes, two-sided – Huh7 cells, luciferase reporter, HCV replication inhibitor project, primary screen (AID 1109); details: Huh7 HCV replicon luciferase reporter, 48 h; higher = more signal;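 further: huh7 hepatoma cells harbouring a luciferase neomycin HCV replicon reporter; luciferase luminescence as measure of HCV replicon replication; test concentration not given here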
[3] = target: Left-right determination factor 2 (Homo sapiens) (UniProt O00292); assay: small molecules binding LEFTY2 protein – biochemical, small-molecule microarray, 635 nm fluorescence scan, primary screen (AID 1110); details: higher = more signal
[4] = target: Calmodulin-1 (Homo sapiens) (UniProt P0DP23); assay: small molecules binding calmodulin-1 with EGTA – biochemical, small-molecule microarray, Cy5-labelled CALM1, profiling panel (AID 1111); details: Cy5-CALM1 binding fluorescence, higher = more signal;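 further: labelled calmodulin applied in Tris saline Tween buffer holding calcium plus EGTA and DTT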
[5] = target: Calmodulin-1 (Homo sapiens) (UniProt P0DP23); assay: small molecules binding Ca-loaded calmodulin-1 – biochemical, small-molecule microarray, Cy5-labelled CALM1, plus calcium, artefact control for SMM control-protein annotation, profiling panel (AID 1112); details: Cy5-CALM1 binding fluorescence, higher = more signal;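 further: score merges spot fluorescence with signal to noise from triplicate slides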
[6] = probe aWnt5a binding to arrayed compounds – biochemical, biotinylated probe, 635/667 nm fluorescence, primary screen (AID 1113); details: small-molecule microarray, higher = more signal;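 further: score merges 667 nm fluorescence intensity with signal-to-noise per printed feature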
[7] = probe aShh binding to arrayed compounds – biochemical, biotinylated probe, 635/667 nm fluorescence, primary screen (AID 1114); details: small-molecule microarray, higher = more signal;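 further: probe is biotin-labelled aShh protein from a stem cell growth factor screen; measures binding of labelled protein to compounds printed on the slide; score merges feature fluorescence at 667 nm with signal-to-noise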
[8] = probe aNog binding to arrayed compounds – biochemical, biotinylated probe, 635/667 nm fluorescence, primary screen (AID 1115); details: small-molecule microarray, higher = more signal;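 further: probe is biotinylated aNog protein used at 0.15 µg/mL for 1 h at 4 C; z-score combines 667 nm fluorescence of each spot with its signal to noise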
[9] = target: Torsin-1A-interacting protein 1 (Homo sapiens) (UniProt Q5JTV8); assay: compound microarray binding of lysate hLAP1 – cell lysate, small-molecule microarray, COS7 lysate, 635/667 nm fluorescence, primary screen (AID 1116); details: 635 nm fluorescence, higher = more signal
[10] = target: Alpha-bungarotoxin (Bungarus multicinctus) (UniProt P60615); assay: compounds binding labelled alpha-BTX control protein – biochemical, small-molecule microarray, Alexa647 label, 635/667 nm fluorescence, artefact control for SMM control protein annotation, profiling panel (AID 1117); details: alpha-BTX-A647 binding fluorescence, higher = more signal
Sequence of Alpha-bungarotoxin (Bungarus multicinctus) (P60615 whole entry, looked up): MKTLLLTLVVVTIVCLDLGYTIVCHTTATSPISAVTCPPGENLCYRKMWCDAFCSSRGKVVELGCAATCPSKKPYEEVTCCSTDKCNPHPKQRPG

Sequence of Left-right determination factor 2 (Homo sapiens) (O00292 whole entry, looked up): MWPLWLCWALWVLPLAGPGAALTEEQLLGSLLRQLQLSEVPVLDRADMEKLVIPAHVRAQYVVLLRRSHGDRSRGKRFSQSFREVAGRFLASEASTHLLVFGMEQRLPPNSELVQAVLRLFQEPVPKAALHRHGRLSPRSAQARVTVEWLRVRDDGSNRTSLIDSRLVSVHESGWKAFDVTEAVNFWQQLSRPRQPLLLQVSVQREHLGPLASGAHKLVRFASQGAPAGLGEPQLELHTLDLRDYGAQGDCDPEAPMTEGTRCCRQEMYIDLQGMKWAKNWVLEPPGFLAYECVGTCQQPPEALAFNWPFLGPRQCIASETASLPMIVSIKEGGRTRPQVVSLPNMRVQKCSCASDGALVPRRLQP
Sequence of Torsin-1A-interacting protein 1 (Homo sapiens) (Q5JTV8 whole entry, looked up): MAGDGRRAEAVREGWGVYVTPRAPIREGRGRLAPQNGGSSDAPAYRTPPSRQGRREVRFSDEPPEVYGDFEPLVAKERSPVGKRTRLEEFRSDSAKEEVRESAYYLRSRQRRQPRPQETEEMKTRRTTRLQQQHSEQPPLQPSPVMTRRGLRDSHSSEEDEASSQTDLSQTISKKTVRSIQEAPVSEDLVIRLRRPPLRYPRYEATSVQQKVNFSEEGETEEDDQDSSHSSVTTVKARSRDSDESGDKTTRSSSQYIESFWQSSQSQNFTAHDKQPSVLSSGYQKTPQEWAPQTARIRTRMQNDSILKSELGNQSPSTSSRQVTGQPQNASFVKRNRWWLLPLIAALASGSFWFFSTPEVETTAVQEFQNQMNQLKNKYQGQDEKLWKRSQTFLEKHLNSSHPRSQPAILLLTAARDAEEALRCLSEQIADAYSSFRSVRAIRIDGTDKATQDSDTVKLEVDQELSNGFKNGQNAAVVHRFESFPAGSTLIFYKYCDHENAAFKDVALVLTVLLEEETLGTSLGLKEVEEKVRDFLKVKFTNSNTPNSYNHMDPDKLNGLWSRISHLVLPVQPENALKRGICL

| SMILES | composite z-score [1] | z-score [2] | composite z-score [3] | composite z-score [4] | composite z-score [5] | composite z-score [6] | composite z-score [7] | composite z-score [8] | composite z-score [9] | composite z-score [10] |
| --- | --- | --- | --- | --- | --- | --- | --- | --- | --- | --- |
| CC#CC(=O)Oc1ccc(Br)cc1C=CC(=O)OCC | 1.23 | -2.4 | -0.034 | -0.323 | -0.465 | -0.0154 | 0.42 | 0.302 | 0.286 | 0.683 |
| C=CCC(OC(C)=O)[C@@H]1[C@@H](N(Cc2ccc(-c3cccc(C(F)(F)F)c3)o2)C(=O)Cc2ccc(OC)cc2)c2cc(OCCCO)ccc2N1C(=O)c1ccc2ccccc2c1 (stereo not given in full) | -0.759 | 0.613 | -0.394 | -0.477 | -0.506 | -0.124 | -0.214 | -0.261 | -0.157 | -0.0185 |
| C=CCN1Cc2ccccc2[C@@H]2OC(c3ccc(OCCCO)cc3)=N[C@]2(CCS(=O)(=O)c2ccccc2)C1=O | 1.33 | -1.48 | 0.954 | 0.804 | -0.321 | -0.0009 | 0.377 | 0.714 | 1.58 | 1.42 |
| C=CCNC(=O)[C@@H]1[C@H]2C(=O)O[C@H](c3ccccc3)[C@H](c3ccccc3)N2[C@H](c2ccc(OCCO)cc2)[C@@]12C(=O)N(C(=O)OCCOC)c1ccc(C#CCC(C(=O)OC)C(=O)OC)cc12 | 0.805 | -1.5 | 0.969 | 1.61 | 0.105 | -0.0302 | 0.199 | 0.804 | 1.03 | 1.26 |
| COCCCNC(=O)[C@@]1(CCS(=O)(=O)c2ccccc2)N=C(c2ccc(OCCCO)cc2)O[C@H]1c1ccccc1N=[N+]=[N-] | 1.48 | -1.6 | 0.169 | 1.55 | 0.001 | 0.127 | 0.204 | 1.36 | 2.24 | 1.67 |
| O=C(NC1CC1)[C@@H]1c2ccccc2C(=O)N(C2Cc3ccccc3C2)[C@H]1c1ccc(CO)cc1 | 1.32 | -0.865 | 0.716 | -0.199 | -0.253 | -0.0512 | -0.457 | -0.608 | 0.599 | 0.154 |
| CN(C)CCCCCCNC(=O)[C@@H]1C[C@@H]2C(=O)N3CCC[C@H]3C(=O)N2[C@@H]1c1ccc(O)cc1 | 1.42 | 1.49 | 1.5 | -1.95 | -1.42 | -0.062 | 0.42 | -0.364 | 2.23 | 2.36 |
| CCCC=C(CCC)[C@@H](NS(=O)(=O)c1ccc(Cl)cc1)c1ccc(C(=O)OC)cc1 | 1.31 | 0.677 | -0.0953 | -0.246 | -0.526 | -0.183 | -0.0386 | -0.201 | 0.892 | 1.29 |
| COC(=O)[C@@]1(Cc2ccc(OC)cc2)[C@H]2c3cc(C(=O)N4CCCC4)n(Cc4nc5ccccc5[nH]4)c3C[C@H]2CN1C(=O)c1ccccc1 | 1.38 | -2.61 | -0.413 | 2.7 | 1.54 | 0.216 | 0.215 | 2.39 | 2.79 | 1.07 |
| COC(=O)c1c2oc(c1C(=O)OC)C(=O)N[C@@H](C(C)C)Cn1cc(nn1)C1(CCCCC1)NC(=O)N[C@H](CO)CC2 | 0.218 | 1.48 | -0.05 | -0.346 | -0.403 | -0.0269 | -0.0769 | 0.621 | 0.764 | -0.216 |
| CS(=O)(=O)CCOC(=O)C1=CC(CCCO)=CC(c2ccc(CN3CCCC3)cc2)N(Cc2cccc(OC(F)(F)F)c2)C=C1C(=O)OCCS(C)(=O)=O (stereo not given) | 1.22 | -2.99 | 0.558 | 0.784 | 0.217 | 0.133 | 0.0434 | -0.149 | 1.17 | 0.822 |
| COc1ccc([Si](C)(C)[C@@H]2[C@@H](CC(=O)N3Cc4ccccc4C[C@H]3CO)O[C@]3(C(=O)N(Cc4cccc(N5CCC5=O)c4)c4ccccc43)[C@H]2C)cc1 | 1.12 | -3.58 | 0.558 | 0.18 | 0.0915 | -0.1 | -0.0709 | 0.0001 | 0.111 | 1.08 |
| CCCCN1CC=CC23O[C@@H]4C=CCOC(=O)[C@@H]4[C@H]2C(=O)N(CCCCCCO)[C@@H]3C1=O (stereo not given in full) | -0.477 | -0.672 | -1.18 | -1.01 | 0.224 | -0.203 | -0.138 | 0.193 | 1.41 | -1.35 |
| O=C(NCCN1CCOCC1)[C@@H]1c2ccccc2C(=O)N(Cc2cc(C(F)(F)F)cc(C(F)(F)F)c2)[C@H]1c1ccc(CO)cc1 | 1.35 | -1.16 | -0.775 | -0.253 | -0.198 | -0.0161 | 0.123 | 0.0763 | -0.729 | 2.1 |
| [N-]=[N+]=Nc1ccccc1[C@H]1OC(c2ccc(OCCCO)cc2)=N[C@@]1(Cc1ccccc1)C(=O)N1CCOCC1 | 1.1 | -2.37 | 0.103 | 2.25 | 0.937 | -0.0748 | 0.886 | 0.88 | 1.32 | 1.73 |
| CCCCC(O)C1C=CC2C(=O)N(C)C(=O)C2N1N1CCCCC1 (stereo not given) | 1.34 | 0.0634 | 0.462 | 0.0471 | -0.665 | 0.0251 | 0.156 | -0.294 | 0.893 | 1.16 |
| COc1cc2c(cc1OC)CN(C(=O)[C@H]1[C@@H]3C(=O)O[C@@H](c4ccccc4)[C@@H](c4ccccc4)N3[C@@H](c3ccccc3OCCO)[C@]13C(=O)Nc1ccc(C#CCCO)cc13)CC2 | 1.37 | -1.79 | 0.61 | 0.234 | -0.114 | 0.0136 | -0.138 | 0.194 | 0.532 | 0.862 |
